# Laboratory results as given in the supplement of paper PMC8728848.
# Shown is part of a subset that was picked to be rich in the strongest signals.
# B1: PX9937J-pdi-523-26-523 (Parabacteroides distasonis) (protein)
# chain: EPVSSISDANYWKSPDLFKAFNIGLHGLLRSQSSYNIFVLGEPRSDIYGDQPFGGEATQGVERFSYNTINAEFTGISNFANFYTTLNQINLMIRRTNETDLLGEAEKNYYLGQAYGLRAYIYFHLLRSWGDVIITTEPTLGSELDISHLDKAASPASEVMDLIKKDIDASEKAFGGDYSYKQGKCYWSKPATLMLKGEVYLWSGRQMGGGTGDYTVAKTALQDLQQNGNLKLQEKFTDVFSFNNKENSEMIFALHSGKEDDFMMWRDYNWRNNMVPQREYMAGYCDETGTPFLEIPGYNLQGLMRYQVKKDHYLKSFREGDTRLKGTLKAVYKKHEDGTLEYIAPIQYKFQGTTLEGSNERSWYDDYPIYRYADALLLLAEAKALLGEDPSTEINAVRERAYGSEYFNAHKNEVAYPNDKGSFYNDNPFEAGDENVMEAILKERLREFFFEGKRWYDLRRFGKDYVLKYTTAQESRLLWPINEGALTNNPALKQTPGY
# Columns and labels:
# Test in all cases: glycan array binding signal (z-score within array); higher = stronger binding
# Conditions in all cases: glycan notation: IUPAC condensed, linker removed
# [1] = target: Fuc(a1-2)Gal(b1-3)GlcNAc(b1-3)[Fuc(a1-2)Gal(b1-3)GlcNAc(b1-6)]GalNAc
# Summary of the method: (§1)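 Arrays were curated from the Consortium for Functional Glycomics database, 3228 in total, and kept only where the protein sequence was available. Binding is expressed as a within-array Z-score. This score was averaged across arrays of the same protein sequence at different concentrations or buffers and across linkers, and negative values can be read as non-binding.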
# Fuc(a1-2)Gal(b1-4)Glc6S = target: Fuc(a1-2)Gal(b1-4)Glc6S
# Summary of the method: as §1
# [2] = target: Fuc(a1-2)Gal(b1-4)GlcNAc(b1-2)Man(a1-3)[Fuc(a1-2)Gal(b1-4)GlcNAc(b1-2)Man(a1-6)]Man(b1-4)GlcNAc(b1-4)[Fuc(a1-6)]GlcNAc
# Summary of the method: as §1
# [3] = target: Fuc(a1-2)[Gal(a1-3)]Gal(b1-3)GalNAc
# Summary of the method: as §1
# [4] = target: Fuc(a1-2)[Gal(a1-3)]Gal(b1-4)GlcNAc(b1-3)[Fuc(a1-2)[Gal(a1-3)]Gal(b1-4)GlcNAc(b1-6)]GalNAc
# Summary of the method: as §1
# [5] = target: Fuc(a1-2)[GalNAc(a1-3)]Gal(b1-4)GlcNAc(b1-3)Gal(b1-4)GlcNAc(b1-3)Gal(b1-4)GlcNAc
# Summary of the method: as §1
# [6] = target: Fuc(a1-3)[Gal(b1-4)]Glc6S
# Summary of the method: as §1
# [7] = target: Fuc(a1-3)[Gal(b1-4)]GlcNAc(b1-6)GalNAc
# Summary of the method: as §1
# [8] = target: Fuc(a1-3)[Gal(b1-4)]GlcNAc6S
# Summary of the method: as §1
# Gal(a1-2)Gal = target: Gal(a1-2)Gal
# Summary of the method: as §1
# Gal(a1-4)Gal(b1-4)Glc = target: Gal(a1-4)Gal(b1-4)Glc
# Summary of the method: as §1
# [9] = target: Gal(a1-4)Gal(b1-4)GlcNAc(b1-2)Man(a1-3)[Gal(a1-4)Gal(b1-4)GlcNAc(b1-2)Man(a1-6)]Man(b1-4)GlcNAc(b1-4)GlcNAc
# Summary of the method: as §1
# [10] = target: Gal(b1-3)GlcNAc(b1-2)Man(a1-3)[Gal(b1-3)GlcNAc(b1-2)Man(a1-6)]Man(b1-4)GlcNAc(b1-4)GlcNAc
# Summary of the method: as §1
# [11] = target: Gal(b1-3)GlcNAc(b1-3)Gal(b1-4)GlcNAc(b1-2)Man(a1-3)[Gal(b1-3)GlcNAc(b1-3)Gal(b1-4)GlcNAc(b1-2)Man(a1-6)]Man(b1-4)GlcNAc(b1-4)GlcNAc
# Summary of the method: as §1
# [12] = target: Gal(b1-3)GlcNAc(b1-3)Gal(b1-4)GlcNAc(b1-6)[Gal(b1-3)GlcNAc(b1-3)]Gal(b1-4)Glc
# Summary of the method: as §1
# [13] = target: Gal(b1-3)GlcNAc(b1-3)Gal(b1-4)[Fuc(a1-3)]GlcNAc(b1-6)[Gal(b1-3)GlcNAc(b1-3)]Gal(b1-4)Glc
# Summary of the method: as §1
# [14] = target: Gal(b1-3)GlcNAc(b1-3)GalNAc
# Summary of the method: as §1
# [15] = target: Gal(b1-3)GlcNAc(b1-6)Gal(b1-4)GlcNAc
# Summary of the method: as §1
# [16] = target: Gal(b1-3)[Fuc(a1-4)]GlcNAc(b1-3)Gal(b1-4)[Fuc(a1-3)]GlcNAc
# Summary of the method: as §1
# Gal(b1-4)GlcNAc = target: Gal(b1-4)GlcNAc
# Summary of the method: as §1
# [17] = target: Gal(b1-4)GlcNAc(b1-3)Gal(b1-4)GlcNAc
# Summary of the method: as §1
# [18] = target: Gal(b1-4)GlcNAc(b1-3)Gal(b1-4)GlcNAc(b1-2)[Gal(b1-4)GlcNAc(b1-3)Gal(b1-4)GlcNAc(b1-6)]Man(a1-6)[Gal(b1-4)GlcNAc(b1-3)Gal(b1-4)GlcNAc(b1-2)Man(a1-3)]Man(b1-4)GlcNAc(b1-4)GlcNAc
# Summary of the method: as §1
# [19] = target: Gal(b1-4)GlcNAc(b1-3)Gal(b1-4)GlcNAc(b1-3)Gal(b1-4)GlcNAc(b1-3)Gal(b1-4)GlcNAc(b1-2)Man(a1-3)[Gal(b1-4)GlcNAc(b1-3)Gal(b1-4)GlcNAc(b1-3)Gal(b1-4)GlcNAc(b1-3)Gal(b1-4)GlcNAc(b1-2)Man(a1-6)]Man(b1-4)GlcNAc(b1-4)[Fuc(a1-6)]GlcNAc
# Summary of the method: as §1
# [20] = target: Gal(b1-4)GlcNAc(b1-3)Gal(b1-4)GlcNAc(b1-3)Gal(b1-4)GlcNAc(b1-3)Gal(b1-4)GlcNAc(b1-3)Gal(b1-4)GlcNAc(b1-3)Gal(b1-4)GlcNAc(b1-2)Man(a1-3)[Gal(b1-4)GlcNAc(b1-3)Gal(b1-4)GlcNAc(b1-3)Gal(b1-4)GlcNAc(b1-3)Gal(b1-4)GlcNAc(b1-3)Gal(b1-4)GlcNAc(b1-3)Gal(b1-4)GlcNAc(b1-2)Man(a1-6)]Man(b1-4)GlcNAc(b1-4)GlcNAc
# Summary of the method: as §1
# [21] = target: Gal(b1-4)GlcNAc(b1-3)Gal(b1-4)GlcNAc(b1-3)GalNAc
# Summary of the method: as §1
# [22] = target: Gal(b1-4)GlcNAc(b1-3)GalNAc
# Summary of the method: as §1
# [23] = target: Gal(b1-4)GlcNAc(b1-3)[Gal(b1-4)GlcNAc(b1-6)]Gal(b1-4)GlcNAc
# Summary of the method: as §1
# [24] = target: Gal(b1-4)GlcNAc(b1-6)[Gal(b1-4)GlcNAc(b1-3)]GalNAc
# Summary of the method: as §1
binder,measurement,setting,value
B1,glycan array binding signal (z-score),[1],-0.127
same,glycan array binding signal (z-score),Fuc(a1-2)Gal(b1-4)Glc6S,-0.759
same,glycan array binding signal (z-score),[2],0.953
same,glycan array binding signal (z-score),[3],-0.16
same,glycan array binding signal (z-score),[4],-0.426
same,glycan array binding signal (z-score),[5],-0.377
same,glycan array binding signal (z-score),[6],-0.103
same,glycan array binding signal (z-score),[7],-0.093
same,glycan array binding signal (z-score),[8],5.71
same,glycan array binding signal (z-score),Gal(a1-2)Gal,-0.363
same,glycan array binding signal (z-score),Gal(a1-4)Gal(b1-4)Glc,0.596
same,glycan array binding signal (z-score),[9],2.9
same,glycan array binding signal (z-score),[10],-0.12
same,glycan array binding signal (z-score),[11],3.05
same,glycan array binding signal (z-score),[12],0.461
same,glycan array binding signal (z-score),[13],-0.698
same,glycan array binding signal (z-score),[14],-0.708
same,glycan array binding signal (z-score),[15],-0.374
same,glycan array binding signal (z-score),[16],-0.34
same,glycan array binding signal (z-score),Gal(b1-4)GlcNAc,0.078
same,glycan array binding signal (z-score),[17],-0.225
same,glycan array binding signal (z-score),[18],10.4
same,glycan array binding signal (z-score),[19],0.026
same,glycan array binding signal (z-score),[20],8.6
same,glycan array binding signal (z-score),[21],6.57
same,glycan array binding signal (z-score),[22],-0.086
same,glycan array binding signal (z-score),[23],-0.21
same,glycan array binding signal (z-score),[24],-0.149
